Compound activity as filed in PubChem BioAssay.
A selection: hits, their analogues and other compounds. The true share with any hit is near 3%.
PfHsp90 set2: reduces growth (ATP signal) of yeast expressing P. falciparum Hsp90; S. cerevisiae expressing PfHsp90, BacTiter-Glo ATP, 48 h; yeast lacking PDR1 and PDR3 efflux regulators; inhibition, % at 9.4 µM; hit rate 0.32% among 310,000; AID 504621;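 active = every replicate shows inhibition above about 80%, whatever the replicate mean, limit read from the data; inconclusive = mean inhibition reaches the set limit but some replicate falls short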;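 note: 0% = DMSO neutral controls and 100% = 20 µM radicicol positive controls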
Vif inh: HIV Vif inhibition; HEK293T cells, Vif self-association by quenched fluorescence, imaging, 24 h; inhibition, % at 7.49 µM; hit rate 0.35% among 340,000; AID 602346; in the data active = inhibition above about 50%, passing the limit was not always enough; inconclusive = no clear call, values can overlap the other calls; inactive = below about 31%
MITF TRPM1 HTS: activators of MITF-driven TRPM1 promoter activity in SK-MEL-5 cells. SK-MEL-5 TRPM1-promoter luciferase, 24 h; % of positive control, neutral wells = 0. activation, % at 12.5 µM. hit rate 0.75% among 300,000;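 active = mean activation of at least 80% with every replicate also reaching 80%; inconclusive = mean reaches 80% but some replicate falls short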;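 note: 0% = neutral control wells and 100% = parthenolide positive control wells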
esBAF inh: inhibitors of esBAF chromatin remodeling in mouse ES cells. hit rate 2% among 350,000. reporter increase, % at 12.5 µM. AID 602393. Bmi1-luciferase knock-in reporter, 24 h; 100% = twice the neutral-well signal; in the data active = activation above about 40%; inconclusive = no clear call, values can overlap the other calls;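 note: 0% = median of the plate's neutral control wells and 100% = double that signal; a rise in the Bmi1 reporter signal indicates esBAF inhibition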
Wnt bcat act: activators of Wnt/beta-catenin signaling | Wnt/beta-catenin reporter cell assay, activator, plate reader | activation, % at 9.35 µM | hit rate 1.2% among 300,000 | AID 743398; in the data active = activation above about 30%, passing the limit was not always enough; inconclusive = no clear call, values can overlap the other calls;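 note: 0% = neutral control wells and 100% = positive control wells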
N-glyco inh: N-linked glycosylation inhibition. reporter increase, % at 12.5 µM. AID 588692. D54 ERlucT glycosylation luciferase reporter, 24 h; percent of 100 nM tunicamycin response. hit rate 0.23% among 360,000;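 active = mean luciferase reporter signal, scaled so untreated is 0 and the glycosylation-blocking control 100, at or above a set limit in every replicate; inconclusive = mean reaches the limit but not every replicate does; inactive = mean below the limit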;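 note: luciferase carries N-glycosylation sites so blocking glycosylation raises the light; 0% = median of neutral control wells and 100% = median of 100 nM tunicamycin wells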
An asterisk follows results filed as active; u = inconclusive; x = no result shown.

SMILES | PfHsp90 set2 | Vif inh | MITF TRPM1 HTS | esBAF inh | Wnt bcat act | N-glyco inh
O=C(CCCN1C(=O)c2cccnc2C1=O)Nc1ccc(Br)cc1 | -2 | 59* | -21 | -2 | 0 | 1
COc1cc(NC(=O)c2ccc3nsnc3c2)cc(OC)c1OC | -2 | -5 | 5 | 1 | 4 | 1
CCCCC#Cc1ccc2c(c1)COc1c3ccccc3nn1-2 | 16 | x | 13 | 71* | 23 | -15
COc1ccccc1C(=O)N1CCC2CCNC2C1 (stereo not given) | x | x | x | x | -1 | x
CCOc1ccc2nc(NCCNC(=O)Nc3cccc(C)c3)c(C#N)cc2c1 | x | 14 | x | 7 | -1 | 42*
COc1ccccc1C(=O)NC(=S)Nc1cccnc1Cl | -9 | -3 | 38 | -72 | -6 | -22
COc1ccc(Cc2nc3ccc(C(=O)N4CCCC4)cc3o2)cc1 | -5 | -10 | 57 | 71* | 29 | -3
CC(=O)COc1cc(C)cc2oc(=O)cc(-c3ccccc3)c12 | 11 | -11 | -1 | x | 0 | -1
COc1ccc(NC(=O)c2oc3ccccc3c2NC(=O)C2CCCO2)cc1OC (stereo not given) | x | -4 | 24 | 63* | -3 | 1
NC(=O)c1ccsc1NC(=O)CN1C(=O)NC2(CCCCC2)C1=O | -2 | 7 | -2 | 0 | 1 | 2
COc1cc(C2c3cc4c(cc3C3OC(=O)C2C3CO)OCO4)cc(OC)c1OC (stereo not given) | x | x | x | -16 | -10 | 8
CCOC(=O)C(CNc1ccc(OCc2ccccc2)cc1)NC(=O)c1ccccc1 (stereo not given) | x | x | x | x | 44* | x
O=C(CN1C(=O)C2C3C=CC(C4CC34)C2C1=O)OCC(=O)c1ccccc1 (stereo not given) | -8 | -5 | 1 | x | x | 0
COc1ccc(Cn2c(C3CC3)nc3ccc(NC(=O)c4cccnc4)cc3c2=O)cc1 | -4 | -2 | x | 27 | x | 17
Cc1cc(NC2CCCC2)n2nc(C)c(-c3ccccc3)c2n1 | 11 | -6 | 100* | u | 6 | 3
O=C(CC(=O)c1ccncc1)c1ccccc1 | 11 | -1 | 12 | x | 16 | 5
Cn1c(=O)cc(OCCCC(=O)NCc2ccco2)c2ccccc21 | -11 | 4 | 7 | 3 | 5 | 10
CCC1CCc2c(sc(NC(=O)c3ccco3)c2C(N)=O)C1 (stereo not given) | x | -23 | x | 60* | 37* | 4
CCC(=O)N1CCN(c2ccc(NC(=O)c3ccc([N+](=O)[O-])o3)cc2Cl)CC1 | -6 | 66* | -87 | x | -8 | 1
COc1ccc(Cl)c(Cn2c(NCc3ccccn3)nc3c2c(=O)n(C)c(=O)n3C)c1 | 32 | 16 | 2 | 1 | x | 2
O=C(N/N=C/C(Cl)=C\c1ccccc1)c1cccs1 | 6 | -4 | x | x | 39* | -7
CC(=O)c1cccc(S(=O)(=O)NCC(c2ccco2)N2CCCCC2)c1 (stereo not given) | x | -6 | -7 | 6 | 3 | 3
CCOc1cc(NC(=O)c2cccs2)c(OCC)cc1NC(=O)CCC(=O)NCc1ccccn1 | x | x | x | x | 2 | x
Cc1oc2cc3c(C(=O)N4CCCCC4)c(C)oc3cc2c1C(=O)N1CCCCC1 | -52 | -1 | 43 | 149* | x | -11
C(#Cc1ccc2c(c1)COc1c3ccccc3nn1-2)c1ccccc1 | 0 | 1 | 100* | 63* | 32* | -1
SMILES | PfHsp90 set2 | Vif inh | MITF TRPM1 HTS | esBAF inh | Wnt bcat act | N-glyco inh
O=C(NCC1CCCO1)c1cnc(Cl)c(Cl)c1 (stereo not given) | 22 | -3 | 1 | 9 | 2 | 1
O=c1cc2oc3cc(O)c(O)cc3c(-c3ccccc3[N+](=O)[O-])c-2cc1O | 83* | 5 | -42 | -77 | -9 | -13
Cc1cccc(NS(=O)(=O)c2cccc(C(=O)N3CCN(S(=O)(=O)c4ccccc4)CC3)c2)c1 | x | -15 | -10 | 6 | -4 | -5
COc1ccc(C(=O)N2CCN(c3ccc(C(C)=O)cc3)CC2)cc1S(=O)(=O)N1CCCC1 | -15 | -2 | -1 | 48* | 7 | 2
C=CCc1c(C)nc2c(-c3ccccc3)cnn2c1N1CCOCC1 | 6 | 3 | 76 | 84* | 40* | -10
CCNC(=S)N1CCN(c2ccccn2)CC1 | 3 | 4 | 15 | x | -2 | 3
O=C1CCC(=O)N1c1ccc(CSc2nc3ccccc3[nH]2)cc1 | -29 | -3 | x | 42* | x | -1
